Shown are actives, neighbours in structure and some others; about 3.1% of the full set was active somewhere.
p53ts 39C tox: cytotoxicity in p53ts cells at nonpermissive temperature. AID 902. hit rate 1.5% among 130,000. Potency, µM (titrated, usually from 46.1 µM), without a hit: top-dose activity change, negative = cell killing, hits mostly cytotoxic. H1299-p53A138V viability at 39C, ATP luminescence, 24 h; note: % is set by controls: 0 for no effect and ±100 for the full control effect; nearly all actives have a fitted effect of over 55% in size
p53ts 32C kill: p53ts cell cytotoxicity, permissive temperature. H1299-p53A138V at 32C, ATP luminescence viability, 24 h. Potency, µM (top dose mostly 46.1 µM), for inactives: top-dose activity change, negative = cytotoxicity, most hits filed as cytotoxic. hit rate 0.93% among 130,000. AID 924;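 note: 0% = DMSO and -100% = full killing by reference compound; nearly all actives have a fitted effect of over 55% in size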
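Viability by ATPlite luminescence after 24 h compound treatment (up to 46 uM) at the permissive 32C. Cells are H1299 carrying p53 A138V. Scale runs from DMSO basal to 100 uM tamoxifen as full kill; AC50 from Hill fits.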
IkB sig inh: IkB pathway inhibition in ABC-DLBCL cells. hit rate 0.04% among 110,000. AID 445. ABC-DLBCL IkBa-CBG/CBR dual luciferase ratio, 4 h; response scale: scaled: untreated 0%, proteasome inhibitor 100%. Potency, µM (highest dose often 57.1 µM), without a hit: at the top dose IkBa stabilization activation; active = well fitted curve in the direction sought with a large enough effect in the signal ratio, not every such curve was filed as active; inconclusive = small, poorly fitted or top-dose-only effect, or a change in a side signal; the % refers to the signal ratio;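 note: the direction sought is a rising ratio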
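Luminescence ratio of IκBα-fused green versus native red beetle luciferase in OCI-Ly3 cells, 4 h post-doxycycline with compound; red signal alone, scaled from basal (0%) to zero light (-100%), flagged nonspecific or cytotoxic effects.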
TSHR ag: activates the human thyroid stimulating hormone receptor. Potency, µM (highest dose often 57.1 µM), for the others: at the top dose activation, most hits filed as activators. HEK293-CNG-TSHR cells (CNG channel as cAMP sensor), membrane potential dye, cAMP. hit rate 0.48% among 73,000; active = well fitted activation curve with a large enough effect in the main read-out, with a control signal flat, not every such curve was filed as active; inconclusive = small, poorly fitted or top-dose-only effect, or a change in a side signal; inactive = no such curve, though single readings can be large or run the other way; % of control where 0% means no effect;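 note: the control signal comes from parental cells without the receptor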
Target sequence (P16473 whole entry, looked up): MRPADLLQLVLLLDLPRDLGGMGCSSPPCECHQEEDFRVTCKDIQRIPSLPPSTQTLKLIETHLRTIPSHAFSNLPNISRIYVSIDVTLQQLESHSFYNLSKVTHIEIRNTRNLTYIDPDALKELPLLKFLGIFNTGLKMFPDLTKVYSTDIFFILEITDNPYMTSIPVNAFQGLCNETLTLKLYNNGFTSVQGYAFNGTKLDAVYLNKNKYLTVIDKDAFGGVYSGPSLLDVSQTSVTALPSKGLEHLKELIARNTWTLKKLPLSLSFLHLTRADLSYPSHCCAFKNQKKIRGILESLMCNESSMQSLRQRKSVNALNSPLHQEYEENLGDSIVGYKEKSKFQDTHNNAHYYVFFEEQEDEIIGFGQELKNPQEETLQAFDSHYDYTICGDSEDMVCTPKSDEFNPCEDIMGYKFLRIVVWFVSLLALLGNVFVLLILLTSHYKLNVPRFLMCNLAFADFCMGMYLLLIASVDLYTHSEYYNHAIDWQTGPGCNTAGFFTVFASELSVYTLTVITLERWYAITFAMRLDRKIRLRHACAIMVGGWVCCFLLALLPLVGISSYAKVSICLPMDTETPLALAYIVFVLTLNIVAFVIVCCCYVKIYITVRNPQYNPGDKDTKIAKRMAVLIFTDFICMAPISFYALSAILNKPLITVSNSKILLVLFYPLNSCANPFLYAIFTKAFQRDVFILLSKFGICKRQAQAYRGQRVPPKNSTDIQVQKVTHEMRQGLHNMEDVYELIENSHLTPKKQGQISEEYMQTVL
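cAMP rise detected as CNG-channel membrane depolarization by fluorescent dye (emission 590 nm), 30 min after compound, following 60 min dye loading containing 100 uM RO 20-1724 at room temperature. Cells: TSHR/CNG HEK 293, with parental CNG HEK 293 as control.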
HEK293 cAMP cs: raises cAMP in parental HEK293 cells, TSHR agonist counter-screen | Potency, µM (doses to about 57.1 µM), for inactives: top-dose activation, hits mostly activators | hit rate 2.5% among 73,000 | parental HEK293 CNG cAMP sensor, membrane potential fluorescence; note: % of control where 0% means no effect; nearly all actives have a fitted effect of over 55% in size
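Parental HEK 293 cells stably expressing a cAMP-gated CNG channel were loaded with membrane potential dye containing 100 uM RO 20-1724 for 60 min. Compound added for 30 min; depolarization read as fluorescence intensity at 590 nm.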
Imprint erasure: inducers of genomic imprint erasure in mouse ES cells; mouse ES Peg3-LacZ reporter, beta-gal luminescence, 40 h; Potency, µM (top dose mostly 60.7 µM), for inactives: top-dose activity change, positive = activation, hits mostly activators; hit rate 0.02% among 110,000; AID 1948
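Each well holds 300 Peg3LacZ-Neo (maternal) female ES cells incubated 40 h at 37C, 5% CO2. LacZ is measured by BetaGlo luminescence, with AC50 and maximum efficacy derived from dose-response curves.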
* = called active by the depositor; ? = inconclusive; . = no result given; [ ] = another dose, or the depositor's remark. Unless noted, calls come from the whole dose curve; as a rule, active = well fitted curve in the direction sought with a large enough effect; inconclusive = small, poorly fitted or top-dose-only effect, or another doubt; inactive = no such curve, though single readings can be large; an effect the other way counts as inactive or inconclusive. Potency is the fitted concentration of half-maximal effect.

SMILES	p53ts 39C tox	p53ts 32C kill	IkB sig inh	TSHR ag	HEK293 cAMP cs	Imprint erasure
Cc1cccn2cc(-c3ccc(F)cc3)nc12	?	?	5%	5%	-8%	-82%
CCc1cccc(NC(=O)CSc2nncn3c2cc2sccc23)c1	?	-16%	?	.	.	-15%[10.9 µM]
CCOc1ccc(-n2c(SCC(=O)Nc3ccc(F)cc3)nc3c([nH]c4ccccc43)c2=O)cc1	-28%	0%	-3%	.	.	-5%[10.9 µM]
CCOC(=O)c1cc2sc(C)cc2n1CC(=O)N1CCc2ccccc21	-9%	10%	-2%	?	7.9µM*	0%
Cc1ccccc1CNC(=O)c1cc2cc(S(=O)(=O)N3CCCCC3)ccc2n1C	-6%	14%	0%	.	.	12%[10.9 µM]
Cc1ccc(CN2C(=O)C(=O)c3cc(Br)cc(C)c32)cc1	10µM*	?	?	.	.	-23%[10.9 µM]
COc1ccc(-n2nc(C(=O)Nc3ccc4c(c3)OCO4)c3c4ccccc4n(C)c3c2=O)cc1	11%	17%	0%	?	16µM*	-5%
c1ccc(-c2noc(-c3cccnc3)n2)nc1	13µM*	13µM*	3%	?	?	-92%
CCOC(=O)CCC(NC(=O)c1ccc(NCN2C(=O)c3ccccc3C2=O)cc1)C(=O)OCC (stereo not drawn)	2%	0%	1%	?	0.79µM*	9%
Cc1c(C2=CCN(S(=O)(=O)c3ccc(Cl)cc3)CC2)c2ccccc2n1CC(=O)N1CCCC1	-2%	4%	0%	.	.	-22%[10.9 µM]
CC1(C)Cc2cccc(OCC(=O)Nc3ccccc3N3CCOCC3)c2O1	12%	-1%	?	?	20µM*	4%
CCOC(=O)C1CCN(C(C(=O)Nc2ccc3c(c2)OCCO3)c2ccccc2)CC1 (stereo not drawn)	-3%	4%	2%	?	13µM*	-3%
COc1ccc(C(=O)Nc2nnc(C)s2)cc1	13µM*	13µM*	?	.	.	-33%[10.9 µM]
CCc1nnc(SCC(=O)N(C)c2ccccc2)c2cc3sccc3n12	25µM*	-1%	?	.	.	-9%[10.9 µM]
Cc1cc(NC(=O)CSc2nnc(COc3ccccc3)n2Cc2ccco2)no1	-2%	3%	1%	-3%	-8%	2%
CCCCCn1c(NCc2ccc(OC)cc2)nc2ccccc21	16µM*	?	?	.	.	-20%[10.9 µM]
CCc1ccc(NC(=O)CC2C(=O)N(c3ccc(Cl)cc3)C(=O)N2C2CCCC2)cc1 (stereo not drawn)	?	-15%	-2%	.	.	13%[10.9 µM]
Cc1ccc2nc(-c3cccc(NC(=O)CSc4ccc(Cl)cc4)c3)oc2c1	14%	13µM*	1%	.	.	-52%[10.9 µM]
COc1ccccc1-c1ccc2ncnc(N(C)Cc3ccco3)c2c1	-18%	4%	11%[11.4 µM]	?	3.2µM*	-31%
COc1ccc(CC2C(=O)Nc3ccc(Br)cc32)cc1OC (stereo not drawn)	-2%	-2%	?	.	.	-6%[10.9 µM]
COc1ccc(-c2nc3ccccc3n2Cc2ccc(C(C)C)cc2)cc1	18µM*	28%	?	.	.	-16%[10.9 µM]
O=c1nc2n(c3c1oc1ccccc13)Cc1ccccc1-2	14%	10%	0%	3%	-4%	-2%
CC1(C)CC(N=C=O)CC(C)(CN=C=O)C1 (stereo not drawn)	-13%	-13%[1.84 µM]	-1%	-2%	24%	0%
COc1ccc(OC)c(NC(=O)c2sc3nc4c(cc3c2N)CCCCCC4)c1	13µM*	?	?	.	.	-19%[10.9 µM]
CC(C)Cn1c(/C=C/c2ccc(F)cc2)nc2ccccc21	10µM*	13µM*	?	.	.	-9%[10.9 µM]
SMILES	p53ts 39C tox	p53ts 32C kill	IkB sig inh	TSHR ag	HEK293 cAMP cs	Imprint erasure
Cc1ccc(-c2noc(-c3nnn(CC(=O)Nc4cc(Cl)ccc4C)c3N)n2)cc1	-1%	2%	-1%	.	.	7%[10.9 µM]
COc1ccc(CNc2ccnc(-c3ccc(C(=O)N(C)C)cc3)n2)c(OC)c1	-3%	11%	-1%[11.4 µM]	?	0.79µM*	-15%
Cc1ccc(CNC(=O)C2CCN(S(=O)(=O)c3c(C)noc3/C=C/c3cccs3)CC2)cc1	18%	7%	0%	.	.	22%[10.9 µM]
O=C(CN1CCCN(Cc2ccc(F)cc2Cl)C1=O)NCc1ccccc1	4%	-8%	1%	25µM*	9%	-9%
COc1ccc(C2c3c(oc4ccc(Cl)cc4c3=O)C(=O)N2CCCN(C)C)cc1OC (stereo not drawn)	3%	25%	-1%	.	.	-1%[10.9 µM]
CC(C)(C)c1ccc(Oc2ccc(NC(=O)CCC(=O)OCC(=O)c3ccccc3)cc2)cc1	-26%	-11%	-2%	.	.	-7%[10.9 µM]
CCCn1c(-c2cccc(Br)c2)nc2ccccc21	-15%	5%	3%	.	.	-7%[10.9 µM]
CCC(=O)N1CCc2cc(Br)cc(S(=O)(=O)CCC(=O)Nc3ccccc3C)c21	-8%	3%	?	.	.	-2%[10.9 µM]
Cc1nn(C(C)C(=O)NC2CCCCC2)c(=O)c2c1sc1ccccc12 (stereo not drawn)	10µM*	13µM*	?	.	.	-33%[10.9 µM]
c1ccc(CSc2nnc(-c3cccs3)n2Cc2ccco2)cc1	3%	-6%	3%	?	25µM*	2%
CC(c1ccco1)N(C(=O)CSc1ccc(Br)cc1)c1ccccn1 (stereo not drawn)	4%	7%	?	?	25µM*	-11%
CCc1cccc(NC(=O)CCS(=O)(=O)c2ccc(C)cc2)c1	12%	-5%	?	.	.	9%[10.9 µM]
CCCN(CCC)CCNC(=O)c1sc2nc3n(c(=O)c2c1C)CCCCC3	?	-2%	3%	.	.	-11%[10.9 µM]
Cc1ccc(S(=O)(=O)c2c(C)nn(C(C)(C)C)c2OC(=O)c2ccco2)cc1	25µM*	?	?	10%	4%	-19%
CCN1CCN(c2cc(C)c3cc(NC(=O)/C=C/c4ccc(C)cc4)ccc3n2)CC1	3.2µM*	?	?	.	.	-6%[10.9 µM]
COc1ccc(NC(=O)N2CC[C@@]3(CCCN(C(=O)c4csnn4)C3)C2)cc1	16%	2%	0%[11.4 µM]	1%	3%	.
COc1ccc(N2CCN(Cc3nc4c(c(=O)n(C)c(=O)n4C)n3Cc3ccccc3C)CC2)cc1	-3%	-3%	1%	10µM*	4%	-5%
Cc1cccc(NC(=O)CSc2n[nH]c(-c3ccncc3)n2)c1	19%	18%	-1%	2%	17%	-12%

Screens (PubChem)
